Measurements from PubChem BioAssay (Tox21).
“And” between values parts separate entries of the source, which are not always exact repeats. Identical values can stand only once. Results filed as inconclusive are left out. A call without a number means that no potency is given here. Where a structure was tested more than once in an assay, its records may differ in their call. The source made the active and inactive calls. Unless noted, the call rests on the fitted dose curve; in most records, active means well fitted curve in the direction sought with a large enough effect in the repeat runs; inconclusive means weak or mixed curves; inactive means no such curve, though single readings can be large; an effect the other way counts as inactive or inconclusive.

Legend:
[1] = target: Luciferin 4-monooxygenase (Photinus pyralis) (UniProt P08659); test: qHTS assay to identify small molecule inhibitors of firefly luciferase (AID 1224835); further: nearly all actives have a fitted effect of over 25% in size
Luciferin 4-monooxygenase (Photinus pyralis), sequence (P08659 whole entry, looked up): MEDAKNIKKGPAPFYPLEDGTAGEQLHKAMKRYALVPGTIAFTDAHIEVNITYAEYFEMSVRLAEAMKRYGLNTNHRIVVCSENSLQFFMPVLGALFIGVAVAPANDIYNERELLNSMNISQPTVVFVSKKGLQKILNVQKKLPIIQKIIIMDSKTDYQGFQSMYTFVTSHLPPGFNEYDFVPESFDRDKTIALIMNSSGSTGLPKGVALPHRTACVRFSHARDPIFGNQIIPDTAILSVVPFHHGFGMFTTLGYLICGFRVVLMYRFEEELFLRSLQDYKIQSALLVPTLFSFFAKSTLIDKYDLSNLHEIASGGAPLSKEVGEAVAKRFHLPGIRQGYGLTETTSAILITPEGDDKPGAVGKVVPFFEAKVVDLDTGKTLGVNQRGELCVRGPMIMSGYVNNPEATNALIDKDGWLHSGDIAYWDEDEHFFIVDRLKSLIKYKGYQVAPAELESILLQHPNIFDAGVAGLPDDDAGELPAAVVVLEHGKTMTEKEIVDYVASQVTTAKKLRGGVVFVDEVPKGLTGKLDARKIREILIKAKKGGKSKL
Procedure, shortened: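 Inhibition of purified Photinus luciferase is measured by luminescence. Substrate levels (D-luciferin, ATP) sit at their KM values. Each compound is tested in a concentration series.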

[2] = qHTS assay to identify small molecule agonists of the constitutive androstane receptor (CAR) signaling pathway - cell viability counter screen (AID 1224836); further: nearly all actives have a fitted effect of over 45% in size
Procedure, shortened: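 23 h treatment, 37 C, 5% CO2. Cell line: HepG2 stably expressing hCAR with a CYP2B6-2.2kb construct. Co-treatment: PK11195, 0.75 uM final. Read-out: CellTiter-Fluor fluorescence intensity.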

[3] = target: Nuclear receptor subfamily 1 group I member 3 (Homo sapiens) (UniProt Q14994); test: qHTS assay to identify small molecule antagonists of the constitutive androstane receptor (CAR) signaling pathway (AID 1224838);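 further: HepG2 cells stably expressing hCAR with CYP2B6 luciferase reporter stimulated by CITCO; nearly all actives have a fitted effect of over 40% in size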
Nuclear receptor subfamily 1 group I member 3 (Homo sapiens), sequence (Q14994 whole entry, looked up): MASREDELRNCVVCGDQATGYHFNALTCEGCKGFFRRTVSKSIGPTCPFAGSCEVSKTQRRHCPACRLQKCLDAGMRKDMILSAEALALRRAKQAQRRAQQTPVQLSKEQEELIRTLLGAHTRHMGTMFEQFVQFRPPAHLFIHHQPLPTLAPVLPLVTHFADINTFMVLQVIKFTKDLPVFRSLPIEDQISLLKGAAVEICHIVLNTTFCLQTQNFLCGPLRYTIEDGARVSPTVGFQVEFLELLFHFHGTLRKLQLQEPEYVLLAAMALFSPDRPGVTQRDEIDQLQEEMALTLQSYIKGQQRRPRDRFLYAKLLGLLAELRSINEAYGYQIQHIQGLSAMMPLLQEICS
Procedure, shortened: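 Reporter luminescence was quantified after 24 h exposure of hCAR/CYP2B6-2.2kb double-stable HepG2 cells to compounds at 15 concentrations in the presence of 50 nM CITCO final.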

[4] = qHTS assay to identify small molecule antagonists of the estrogen related receptor signaling pathway with the pleiotropic PPARgamma coactivator (PGC) from Tox21 10K library - cell viability counter screen (AID 1224840; active means well fitted cell-killing curve with a large enough effect in the repeat runs, not every such curve was filed as active; further: nearly all actives have a fitted effect of over 40% in size)
Procedure, shortened: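 Here the PGC/ERR cells serve as a cytotoxicity control: they are exposed to compounds for 17.5 hours at 37 C, and live-cell signal is quantified using CellTiter-Fluor fluorescence.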

[5] = qHTS assay to identify small molecule antagonists of the estrogen related receptor signaling pathway with the pleiotropic PPARgamma coactivator (PGC) from Tox21 10K library (AID 1224841; call rule not given here; further: actives are mostly falling curves and most rising ones were filed inactive; nearly all actives have a fitted effect of over 50% in size)
Procedure, shortened: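 Each well held 2,000 PGC/ERR cells, pre-incubated six hours (37 C, 5% CO2). Test substances in DMSO were added by pin tool and left for 18 h at 37 C before luciferase detection by One-Glo.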

[6] = qHTS assay to identify small molecule agonists of the estrogen related receptor signaling pathway with the pleiotropic PPARgamma coactivator (PGC) from Tox21 10K library (AID 1224842); further: nearly all actives have a fitted effect of over 15% in size
Procedure, shortened: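 Luminescence from One-Glo (30 min, room temperature) measured after PGC/ERR cells had 18 h at 37 C with pinned compound (23 nL in DMSO). Cells had been seeded at 2,000 per well and pre-incubated 6 h.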

[7] = target: Thyrotropin receptor (Homo sapiens) (UniProt P16473); test: qHTS assay to identify small molecule agonists of the thyroid stimulating hormone receptor (TSHR) signaling pathway (AID 1224843; calls by dose curve; further: nearly all actives have a fitted effect of over 45% in size)
Thyrotropin receptor (Homo sapiens), sequence (P16473 whole entry, looked up): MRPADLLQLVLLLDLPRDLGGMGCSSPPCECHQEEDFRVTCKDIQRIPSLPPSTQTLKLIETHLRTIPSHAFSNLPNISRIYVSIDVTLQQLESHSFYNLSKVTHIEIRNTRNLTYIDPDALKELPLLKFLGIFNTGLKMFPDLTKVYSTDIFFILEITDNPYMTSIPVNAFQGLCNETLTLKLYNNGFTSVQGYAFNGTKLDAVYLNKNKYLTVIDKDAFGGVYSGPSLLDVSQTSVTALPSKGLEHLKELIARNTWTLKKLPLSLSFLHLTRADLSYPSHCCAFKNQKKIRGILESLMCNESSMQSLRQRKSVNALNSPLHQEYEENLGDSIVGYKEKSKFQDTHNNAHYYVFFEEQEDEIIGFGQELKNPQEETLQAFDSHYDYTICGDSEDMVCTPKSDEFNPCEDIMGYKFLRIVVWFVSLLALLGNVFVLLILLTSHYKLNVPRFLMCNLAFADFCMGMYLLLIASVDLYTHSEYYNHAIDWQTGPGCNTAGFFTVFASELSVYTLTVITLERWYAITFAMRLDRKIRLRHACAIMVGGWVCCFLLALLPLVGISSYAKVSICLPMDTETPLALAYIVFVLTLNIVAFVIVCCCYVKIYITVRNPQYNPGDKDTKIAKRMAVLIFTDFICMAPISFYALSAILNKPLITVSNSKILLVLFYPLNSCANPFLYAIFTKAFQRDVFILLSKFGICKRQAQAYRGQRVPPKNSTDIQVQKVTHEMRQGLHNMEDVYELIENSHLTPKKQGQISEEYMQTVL
Procedure, shortened: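 HEK293 cells stably bearing the thyrotropin receptor were plated at 800 cells/well and challenged with compound (30 min, RT). Accumulated cAMP was quantified via cAMP-d2 competing for cryptate-tagged antibody.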

[8] = qHTS assay to identify small molecule antagonists of the constitutive androstane receptor (CAR) signaling pathway - cell viability counter screen (AID 1224837); further: nearly all actives have a fitted effect of over 45% in size
Procedure, shortened: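 Using CellTiter-Fluor, viability is scored in HepG2 cells stably carrying hCAR and a 2.2kb CYP2B6 reporter after 23 hr compound exposure across 15 concentrations, with CITCO present at 50 nM.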

[9] = qHTS assay to identify small molecule agonists of the hypoxia (HIF-1) signaling pathway - cell viability counter screen (AID 1224844; calls by dose curve; further: nearly all actives have a fitted effect of over 50% in size)
Procedure, shortened: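 Multiplexed with the HRE beta-lactamase assay, this viability read used CellTiter-Glo luminescence (30 min, RT) on HRE-bla ME-180 cells treated 17 hrs with compounds in 0.5% dialyzed FBS medium.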

[10] = target: Nuclear receptor subfamily 1 group I member 3 (Homo sapiens) (UniProt Q14994); test: qHTS assay to identify small molecule agonists of the constitutive androstane receptor (CAR) signaling pathway (AID 1224839); further: nearly all actives have a fitted effect of over 15% in size
Procedure, shortened: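 Compounds tested at 15 concentrations on HepG2 cells stably harbouring hCAR and CYP2B6-2.2kb reporter constructs, co-treated with PK11195 (0.75 uM final), 24 h at 37 C; luminescent reporter signal quantified.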
Potency means the concentration at half of the fitted maximal effect.

SMILES | Potency [1] | Potency [2] | Potency [3] | Potency [4] | Potency [5] | Potency [6] | Potency [7] | Potency [8] | Potency [9] | Potency [10]
C=CC(=O)OCCCCCCOC(=O)C=C | inactive | inactive | inactive | 48.6 µM (active) | inactive | 21.7 µM (active) | inactive |  |  | 
NNCCc1ccccc1 | 25.3 µM (active) and inactive | inactive | inactive | inactive |  |  | inactive | inactive | inactive | 
O=Nc1ccc(Nc2ccccc2)cc1 | 35.8 µM (active) and 39.9 µM (active) | inactive | inactive | 15.4 µM (active) and 19.3 µM (active) |  | 9.69 µM (active) |  | inactive | 55.3 µM (active) | 
Oc1c(Cl)cc(Cl)c(Cl)c1Cc1c(O)c(Cl)cc(Cl)c1Cl | inactive | 7.67 µM (active) | 10.8 µM (active) and 10.9 µM (active) and 9.44 µM (active) |  |  |  | 15.3 µM (active) and inactive | 9.44 µM (active) | 19.4 µM (active) and 19.5 µM (active) | 
CCCC(=O)c1ccccc1 | inactive |  | inactive | inactive | inactive | inactive | inactive | inactive | inactive | inactive
CC(C)(C)c1ccc(O)c(C(C)(C)C)c1 | inactive |  | inactive |  | 54.3 µM (active) and inactive | inactive |  | inactive | 43.5 µM (active) | inactive
CCCCOCCOC(=O)c1ccccc1C(=O)OCCOCCCC | inactive |  | inactive | inactive | 16.9 µM (active) and inactive | inactive |  | inactive | inactive | inactive
CCOc1ccccc1C(N)=O | inactive | inactive | inactive | inactive |  |  | inactive | inactive | inactive | 
CC(=O)O[C@]1(C(C)=O)CC[C@H]2[C@@H]3C[C@H](C)C4=CC(=O)CC[C@]4(C)[C@H]3CC[C@@]21C | inactive |  | inactive | inactive |  |  | inactive | inactive | inactive | inactive
CN(C)c1ccc2nc3ccc(=[N+](C)C)cc-3sc2c1 | 15.3 µM (active) and 20 µM (active) and 17.4 µM (active) | 24.3 µM (active) and 13.3 µM (active) | inactive | 2.62 µM (active) and 7.7 µM (active) | 1.86 µM (active) and 1.93 µM (active) and 2.66 µM (active) | inactive |  | 27.3 µM (active) and 11.9 µM (active) | 5.92 µM (active) and 43.6 µM (active) and inactive | 
CN1C(=O)c2ccc([N+](=O)[O-])cc2C1=O | inactive |  | inactive | inactive | inactive | inactive | inactive | inactive | inactive | inactive
O=C(O)CP(=O)(O)O | inactive | inactive | inactive | inactive |  |  | inactive | inactive | inactive | 
Cc1cccc([N+](=O)[O-])c1C(=O)O | inactive |  | inactive | inactive | inactive | inactive | inactive | inactive | inactive | inactive
CCC[C@H](N[C@@H](C)C(=O)N1[C@H](C(=O)O)C[C@@H]2CCCC[C@@H]21)C(=O)OCC | inactive | inactive |  | inactive |  |  |  | inactive | inactive | 
CCc1ccc(C(c2ccc(CC)cc2)C(Cl)Cl)cc1 |  | inactive | inactive | inactive |  |  |  | inactive | inactive | 22 µM (active)
CCN(CC)c1ccc2c(C)cc(=O)oc2c1 | 40.2 µM (active) and 35.6 µM (active) |  | inactive | inactive |  |  | inactive |  | inactive | 27.5 µM (active) and 48.6 µM (active)
CCCCN(CCO)CCCC | inactive |  | inactive | inactive | inactive | inactive | inactive | inactive | inactive | 
